Test [1] concerns the target Oxysterols receptor LXR-beta (Homo sapiens) (UniProt P55055). Description: ATG_LXRb_TRANS: Attagene TRANS-FACTORIAL HepG2 Assay for human Liver X Receptor beta (LXRb) (AID 2282981; active = hit-call score of the fitted dose curve at least 0.9, where 1 is the maximum). To be noted: HepG2 Attagene TRANS GAL4-LXRb reporter, mRNA. In a few lines:
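HepG2 cells transiently transfected with multiple reporter transcription units carrying chimeric NR-Gal4 proteins acting on GAL4-UAS reporters; compound exposure 24 h. Reporter mRNA quantified by RT-PCR, 6-FAM labelling, HpaI digestion and capillary electrophoresis; gain of signal versus DMSO.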

Test [2] has as its target Hepatocyte nuclear factor 4-alpha (Homo sapiens) (UniProt P41235). Briefly: ATG_HNF4a_TRANS: Attagene TRANS-FACTORIAL HepG2 Assay for human Hepatocyte Nuclear Factor 4 alpha (HNF4a) (AID 2282982; active = hit-call score of the fitted dose curve at least 0.9, where 1 is the maximum). To be noted: HepG2 HNF4a transactivation reporter, mRNA readout. In a few lines:
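HepG2 cells transiently transfected with multiplexed GAL4-UAS reporter units responsive to chimeric NR-GAL4 proteins; compound exposure 24 h. Reporter mRNA quantified by RT-PCR, 6-FAM labelling, HpaI digestion and capillary electrophoresis; gain of signal versus DMSO baseline.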

A short description of test [3]: ATG_M_06_TRANS: Attagene TRANS-FACTORIAL HepG2 Assay for M06 Transcription Factor (Internal Marker) (AID 2282983; active = hit-call score of the fitted dose curve at least 0.9, where 1 is the maximum). To be noted: HepG2 Attagene TRANS M06 internal marker reporter. In a few lines:
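HepG2 cells transiently transfected with multiplexed GAL4-UAS reporter transcription units; after 24 h compound exposure, reporter mRNA measured by RT-PCR, FAM-labelled primer extension, HpaI digestion and capillary electrophoresis. Gain-of-signal fitted versus DMSO baseline; background control readout.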

Test [4] concerns the target Nuclear receptor subfamily 4 group A member 2 (Homo sapiens) (UniProt P43354). Description: ATG_NURR1_TRANS: Attagene TRANS-FACTORIAL HepG2 Assay for human Nuclear Receptor Related Protein 1 (NURR1) (AID 2282985; active = hit-call score of the fitted dose curve at least 0.9, where 1 is the maximum). To be noted: HepG2 Attagene TRANS reporter, mRNA readout. In a few lines: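 HepG2 cells transiently transfected with GAL4-UAS reporter units and chimeric NR-Gal4 constructs; chemical exposure 24 h. Reporter mRNA quantified by RT-PCR, fluorescent labelling and capillary electrophoresis; gain of signal fitted relative to DMSO baseline.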

In test [5] the target is Transcriptional activator Myb (Homo sapiens) (UniProt P10242). Briefly: ATG_Myb_CIS: Attagene CIS-FACTORIAL HepG2 Assay for human Myeloblastosis (Myb) Proto-Oncogene Transcription Factor (AID 2282986). To be noted: HepG2 Attagene CIS-FACTORIAL Myb reporter transcription; actives raise or lower the signal. In a few lines:
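Transiently transfected HepG2 cells carrying a multiplexed cis-promoter reporter set report endogenous Myb activity after 24 h compound exposure. Reporter mRNA is read by RT-PCR with capillary electrophoresis of fluorescent products, fitted bidirectionally against DMSO.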

Test [6] in a line: ATG_NFI_CIS: Attagene CIS-FACTORIAL HepG2 Assay for human Nuclear Factor I (NFI) (AID 2282989). To be noted: HepG2 cis-regulatory reporter, NFI response element transcription; actives raise or lower the signal. In a few lines:
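Reporter transcripts were measured by RT-PCR with fluorescent primer extension and capillary electrophoresis 24 h post-treatment. HepG2 cells carried transiently transfected cis-regulated reporter constructs reporting endogenous factor activity; gain or loss fitted against DMSO baseline.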

For test [7], the target named is Myc proto-oncogene protein (Homo sapiens) (UniProt P01106). Briefly: ATG_Myc_CIS: Attagene CIS-FACTORIAL HepG2 Assay for human Myelocytomatosis (Myc) Proto-Oncogene Transcription Factor (AID 2282990). To be noted: HepG2, Attagene cis-reporter transcription factor activity; actives raise or lower the signal. In a few lines:
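DMSO-normalised, bidirectionally fitted reporter mRNA signal. HepG2 cells transfected with cis reporter constructs, treated 24 h; transcripts detected by RT-PCR, 6-FAM primer extension and CE.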

Test [8] in a line: ATG_NF_kB_CIS: Attagene CIS-FACTORIAL HepG2 Assay for human Nuclear Factor Kappa B (NF-kB) (AID 2282991). To be noted: HepG2 Attagene cis-factorial NF-kB reporter mRNA; actives raise or lower the signal. In a few lines:
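HepG2 cells transfected with cis-promoter-driven reporter units, so endogenous transcription factor activity is measured. Reporter mRNA quantified 24 h after dosing by RT-PCR and capillary electrophoresis, with bidirectional fitting against DMSO.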

The nature of test [9]: ATG_NRF2_ARE_CIS: Attagene CIS-FACTORIAL HepG2 Assay for human Nuclear Factor Erythroid 2 Related Factor 2 (NFR2) response to Antioxidant Response Elements (ARE) (AID 2282992).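 For AC50: reporter mRNA level measured by RT-PCR and capillary electrophoresis fluorescence.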 To be noted: HepG2 Attagene ARE/NRF2 reporter, transcription factor activity; actives raise or lower the signal. In a few lines:
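Transient MRTU transfection of HepG2; 24 h compound exposure; TriZol RNA, RT with oligo(dT), PCR, 6-FAM primer extension, HpaI cut, CE. Bidirectional fit vs DMSO.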

A short description of test [10]: ATG_Oct_MLP_CIS: Attagene CIS-FACTORIAL HepG2 Assay for human Octamer-Binding Transcription Factor (Oct) (AID 2282993). To be noted: HepG2 Attagene cis-factorial Oct reporter, mRNA; actives raise or lower the signal. In a few lines:
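Readout is reporter transcript level from RT-PCR with fluorescent primer extension and capillary electrophoresis, fitted in both directions against DMSO. Transfected HepG2 reporter units report endogenous factor activity after 24 h dosing.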

The nature of test [11]: BSK_3C_TissueFactor: BioMAP Diversity Plus: 3C Assay for Tissue Factor Biomarker Activity (AID 2282997). To be noted: BioMAP 3C HUVEC, tissue factor biomarker readout; actives raise or lower the signal. In a few lines: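 Primary human umbilical vein endothelial cells in the 3C system were exposed to test chemical for 24 h, then Tissue Factor measured by ELISA. Activity was fitted bidirectionally against DMSO as negative control and baseline.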

A short description of test [12]: BSK_3C_uPAR: BioMAP Diversity Plus: 3C Assay for Urokinase-type plasminogen activator receptor (uPAR) Biomarker Activity (AID 2282998). To be noted: BioMAP 3C HUVEC, uPAR biomarker ELISA; actives raise or lower the signal. In a few lines: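 Cell-surface uPAR on HUVEC (3C system) read by ELISA at 24 h post-treatment, with DMSO as baseline and fitting in both directions. Parallel cultures stained with SRB to flag overt cytotoxicity.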

Test [13] addresses Bile acid receptor (Homo sapiens) (UniProt Q96RI1). Description: ATG_FXR_TRANS: Attagene TRANS-FACTORIAL HepG2 Assay for Farnesoid X Receptor (FXR) (AID 2282979; active = hit-call score of the fitted dose curve at least 0.9, where 1 is the maximum;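 note: hits raise reporter mRNA above DMSO so AC50 marks FXR activation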). To be noted: HepG2 Attagene TRANS FXR-GAL4 reporter transcription. In a few lines: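 HepG2 cells transiently transfected with reporter constructs in which a chimeric FXR-GAL4 protein drives a GAL4-UAS reporter; 24 h compound exposure. Reporter mRNA measured by RT-PCR, FAM labelling, HpaI digestion and capillary electrophoresis; gain-of-signal versus DMSO.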

Test [14] concerns the target Oxysterols receptor LXR-alpha (Homo sapiens) (UniProt Q13133). Description: ATG_LXRa_TRANS: Attagene TRANS-FACTORIAL HepG2 Assay for human Liver X Receptor alpha (LXRa) (AID 2282980; active = hit-call score of the fitted dose curve at least 0.9, where 1 is the maximum). To be noted: HepG2 Attagene TRANS reporter, LXRa transactivation. In a few lines: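 HepG2 cells were transiently transfected with multiplexed reporter units driven by chimeric LXRa–GAL4 fusion proteins, then dosed for 24 h. Reporter mRNA was quantified by RT-PCR, fluorescent labelling and capillary electrophoresis; gain of signal fitted against DMSO baseline.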

A short description of test [15]: ATG_M_32_TRANS: Attagene TRANS-FACTORIAL HepG2 Assay for M32 Transcription Factor (Internal Marker) (AID 2282984; active = hit-call score of the fitted dose curve at least 0.9, where 1 is the maximum). To be noted: HepG2 Attagene TRANS M32 internal marker reporter. In a few lines:
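HepG2 cells transiently transfected with multiple GAL4-UAS reporter transcription units, dosed for 24 hours; reporter mRNA quantified by RT-PCR, 6-FAM primer extension, HpaI digestion and capillary electrophoresis. Gain-of-signal fitted versus DMSO baseline; internal background-control marker.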

The target in test [16] is Nuclear respiratory factor 1 (Homo sapiens) (UniProt Q16656). Description: ATG_NRF1_CIS: Attagene CIS-FACTORIAL HepG2 Assay for human Nuclear Respiratory Factor 1 (NRF1) Orphan Gene (AID 2282987). To be noted: HepG2 NRF1 cis-element reporter, Attagene multiplex; actives raise or lower the signal. In a few lines: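 HepG2 cells transiently transfected with multiple cis-regulated reporter units, exposed 24 h. Reporter mRNAs measured by RT-PCR, fluorescent labelling, HpaI digestion and capillary electrophoresis; bidirectional fitting against DMSO.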
Chain of Nuclear respiratory factor 1 (Homo sapiens) (Q16656 whole entry, looked up): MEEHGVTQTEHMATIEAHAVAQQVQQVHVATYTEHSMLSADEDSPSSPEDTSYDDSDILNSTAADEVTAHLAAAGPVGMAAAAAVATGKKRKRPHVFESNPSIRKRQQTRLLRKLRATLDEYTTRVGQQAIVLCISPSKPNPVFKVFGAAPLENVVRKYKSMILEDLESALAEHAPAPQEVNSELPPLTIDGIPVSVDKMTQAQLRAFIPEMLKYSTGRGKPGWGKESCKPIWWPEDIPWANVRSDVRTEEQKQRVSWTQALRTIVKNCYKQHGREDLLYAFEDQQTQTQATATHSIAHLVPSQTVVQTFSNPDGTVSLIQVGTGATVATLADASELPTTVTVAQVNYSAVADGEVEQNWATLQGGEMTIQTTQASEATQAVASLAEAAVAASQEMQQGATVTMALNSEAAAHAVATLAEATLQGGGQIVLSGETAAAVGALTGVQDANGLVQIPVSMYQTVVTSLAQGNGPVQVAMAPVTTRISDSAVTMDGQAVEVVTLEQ

For test [17], the target named is Glucocorticoid receptor (Homo sapiens) (UniProt P04150). Briefly: ATG_GR_TRANS: Attagene TRANS-FACTORIAL HepG2 Assay for human Glucocorticoid Receptor (GR) (AID 2282978; active = hit-call score of the fitted dose curve at least 0.9, where 1 is the maximum;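 note: activators score as hits since higher reporter transcript over DMSO is fitted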). To be noted: HepG2 Attagene TRANS GR reporter, mRNA transcription. In a few lines: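 HepG2 cells transiently transfected with GAL4-UAS reporter units and exogenous GR-Gal4 chimera, dosed 24 h. Reporter mRNA by RT-PCR, FAM labeling, HpaI digest and capillary electrophoresis; gain-of-signal fit versus DMSO.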
Chain of Glucocorticoid receptor (Homo sapiens) (P04150 whole entry, looked up, the tested form may be a part): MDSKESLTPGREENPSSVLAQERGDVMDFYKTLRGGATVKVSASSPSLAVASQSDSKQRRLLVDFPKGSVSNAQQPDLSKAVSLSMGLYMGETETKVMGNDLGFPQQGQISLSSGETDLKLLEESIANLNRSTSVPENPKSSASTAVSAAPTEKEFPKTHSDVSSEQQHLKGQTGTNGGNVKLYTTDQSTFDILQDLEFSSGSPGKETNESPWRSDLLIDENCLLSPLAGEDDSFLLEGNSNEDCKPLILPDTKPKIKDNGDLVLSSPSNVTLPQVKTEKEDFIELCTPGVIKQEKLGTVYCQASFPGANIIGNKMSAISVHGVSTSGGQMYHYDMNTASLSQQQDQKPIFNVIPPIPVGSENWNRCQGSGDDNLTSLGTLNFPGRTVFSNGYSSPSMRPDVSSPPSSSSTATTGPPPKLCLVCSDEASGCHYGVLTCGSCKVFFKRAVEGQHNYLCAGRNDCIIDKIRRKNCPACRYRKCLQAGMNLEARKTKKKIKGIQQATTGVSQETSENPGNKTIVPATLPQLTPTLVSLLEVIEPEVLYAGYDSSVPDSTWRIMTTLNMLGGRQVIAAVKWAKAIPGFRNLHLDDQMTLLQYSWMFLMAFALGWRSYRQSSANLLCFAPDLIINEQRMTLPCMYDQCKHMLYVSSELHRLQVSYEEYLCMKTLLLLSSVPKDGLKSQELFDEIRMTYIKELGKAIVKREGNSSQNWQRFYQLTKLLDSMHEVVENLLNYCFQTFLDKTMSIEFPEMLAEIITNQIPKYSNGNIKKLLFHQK

Test [18] deals with Cellular tumor antigen p53 (Homo sapiens) (UniProt P04637). Briefly: ATG_p53_CIS: Attagene CIS-FACTORIAL HepG2 Assay for human p53 Transcription Factor (AID 2282994). To be noted: HepG2 p53 cis-element reporter, Attagene mRNA; actives raise or lower the signal. In a few lines:
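HepG2, transient MRTU transfection (cis promoter elements, endogenous TFs); 24 h dosing; RNA isolation, RT-PCR, 6-FAM primer extension, HpaI digest, CE fluorescence; bidirectional fit vs DMSO.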

Structures are written as SMILES. Inconclusive results are not listed. Active and inactive are the calls of the source. Rule for the calls, unless noted: active = hit-call score of the fitted dose curve at least 0.9, where 1 is the maximum; inactive = score below 0.9.

Chain of Transcriptional activator Myb (Homo sapiens) (P10242 whole entry, looked up): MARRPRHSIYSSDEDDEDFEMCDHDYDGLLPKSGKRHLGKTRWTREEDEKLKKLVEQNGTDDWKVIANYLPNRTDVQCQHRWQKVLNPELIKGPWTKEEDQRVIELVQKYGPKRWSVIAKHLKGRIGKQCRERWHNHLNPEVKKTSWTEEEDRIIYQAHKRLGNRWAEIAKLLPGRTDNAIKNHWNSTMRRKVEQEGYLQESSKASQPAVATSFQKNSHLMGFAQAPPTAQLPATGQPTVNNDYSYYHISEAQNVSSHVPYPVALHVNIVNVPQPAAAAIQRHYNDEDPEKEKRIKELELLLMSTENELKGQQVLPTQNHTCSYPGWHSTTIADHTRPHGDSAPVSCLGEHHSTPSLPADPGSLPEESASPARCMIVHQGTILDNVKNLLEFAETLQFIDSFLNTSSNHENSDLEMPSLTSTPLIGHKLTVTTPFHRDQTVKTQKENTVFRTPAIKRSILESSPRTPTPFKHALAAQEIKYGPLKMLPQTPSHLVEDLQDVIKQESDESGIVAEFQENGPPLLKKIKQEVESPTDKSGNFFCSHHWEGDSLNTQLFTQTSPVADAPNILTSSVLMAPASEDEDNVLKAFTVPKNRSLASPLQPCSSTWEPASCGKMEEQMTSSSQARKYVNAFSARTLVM
Chain of Hepatocyte nuclear factor 4-alpha (Homo sapiens) (P41235 whole entry, looked up, the tested form may be a part): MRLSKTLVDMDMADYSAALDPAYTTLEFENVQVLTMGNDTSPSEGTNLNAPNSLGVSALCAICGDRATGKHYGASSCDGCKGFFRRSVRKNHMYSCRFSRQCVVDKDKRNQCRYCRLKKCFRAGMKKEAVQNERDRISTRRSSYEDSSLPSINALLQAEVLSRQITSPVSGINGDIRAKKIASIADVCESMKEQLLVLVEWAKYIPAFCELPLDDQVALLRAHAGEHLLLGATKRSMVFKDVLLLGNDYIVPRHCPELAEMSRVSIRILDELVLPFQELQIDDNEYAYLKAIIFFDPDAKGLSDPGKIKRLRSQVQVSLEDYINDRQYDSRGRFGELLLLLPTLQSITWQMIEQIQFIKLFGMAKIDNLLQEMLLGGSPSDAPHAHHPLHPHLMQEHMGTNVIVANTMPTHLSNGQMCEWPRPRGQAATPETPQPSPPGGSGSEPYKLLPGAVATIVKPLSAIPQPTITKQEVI
Chain of Oxysterols receptor LXR-beta (Homo sapiens) (P55055 whole entry, looked up, the tested form may be a part): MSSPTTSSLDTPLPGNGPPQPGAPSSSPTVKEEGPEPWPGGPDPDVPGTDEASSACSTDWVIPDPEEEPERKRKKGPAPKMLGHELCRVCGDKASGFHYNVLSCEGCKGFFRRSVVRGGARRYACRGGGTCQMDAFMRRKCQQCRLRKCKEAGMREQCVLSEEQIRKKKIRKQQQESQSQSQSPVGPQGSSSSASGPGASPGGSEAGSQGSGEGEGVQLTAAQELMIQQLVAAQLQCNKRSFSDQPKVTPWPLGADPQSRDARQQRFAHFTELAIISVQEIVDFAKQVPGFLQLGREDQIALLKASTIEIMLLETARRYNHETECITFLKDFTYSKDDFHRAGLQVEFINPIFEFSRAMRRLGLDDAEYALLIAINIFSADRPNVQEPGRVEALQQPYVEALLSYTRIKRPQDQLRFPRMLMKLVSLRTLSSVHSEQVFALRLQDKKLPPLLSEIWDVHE
Chain of Myc proto-oncogene protein (Homo sapiens) (P01106 whole entry, looked up): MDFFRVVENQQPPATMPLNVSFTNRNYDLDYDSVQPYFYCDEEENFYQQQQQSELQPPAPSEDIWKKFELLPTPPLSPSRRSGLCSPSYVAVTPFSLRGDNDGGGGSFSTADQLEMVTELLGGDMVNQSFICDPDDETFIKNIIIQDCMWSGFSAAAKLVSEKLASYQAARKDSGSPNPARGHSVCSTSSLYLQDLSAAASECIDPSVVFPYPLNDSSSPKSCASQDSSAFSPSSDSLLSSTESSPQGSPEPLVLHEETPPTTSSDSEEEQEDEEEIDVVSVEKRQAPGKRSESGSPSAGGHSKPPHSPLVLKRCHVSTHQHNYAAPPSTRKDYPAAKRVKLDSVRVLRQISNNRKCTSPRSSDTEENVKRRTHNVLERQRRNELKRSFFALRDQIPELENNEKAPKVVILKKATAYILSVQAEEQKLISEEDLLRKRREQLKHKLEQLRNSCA
Chain of Nuclear receptor subfamily 4 group A member 2 (Homo sapiens) (P43354 whole entry, looked up, the tested form may be a part): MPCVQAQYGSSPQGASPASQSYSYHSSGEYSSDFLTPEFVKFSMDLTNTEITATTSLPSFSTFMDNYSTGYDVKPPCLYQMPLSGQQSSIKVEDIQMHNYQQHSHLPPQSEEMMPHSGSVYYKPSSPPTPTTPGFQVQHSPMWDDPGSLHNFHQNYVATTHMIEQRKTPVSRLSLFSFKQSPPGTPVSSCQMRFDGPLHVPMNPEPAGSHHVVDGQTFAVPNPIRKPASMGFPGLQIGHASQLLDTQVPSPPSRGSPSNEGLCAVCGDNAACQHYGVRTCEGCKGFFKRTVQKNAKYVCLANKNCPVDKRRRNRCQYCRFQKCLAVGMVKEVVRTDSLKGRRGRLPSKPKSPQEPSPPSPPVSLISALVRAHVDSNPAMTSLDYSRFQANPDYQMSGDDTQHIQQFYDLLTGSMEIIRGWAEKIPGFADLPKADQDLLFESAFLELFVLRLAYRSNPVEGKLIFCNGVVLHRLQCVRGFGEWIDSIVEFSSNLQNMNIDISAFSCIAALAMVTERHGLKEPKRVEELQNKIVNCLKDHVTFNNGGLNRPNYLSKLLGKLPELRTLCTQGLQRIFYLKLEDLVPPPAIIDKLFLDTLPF
Chain of Cellular tumor antigen p53 (Homo sapiens) (P04637 whole entry, looked up): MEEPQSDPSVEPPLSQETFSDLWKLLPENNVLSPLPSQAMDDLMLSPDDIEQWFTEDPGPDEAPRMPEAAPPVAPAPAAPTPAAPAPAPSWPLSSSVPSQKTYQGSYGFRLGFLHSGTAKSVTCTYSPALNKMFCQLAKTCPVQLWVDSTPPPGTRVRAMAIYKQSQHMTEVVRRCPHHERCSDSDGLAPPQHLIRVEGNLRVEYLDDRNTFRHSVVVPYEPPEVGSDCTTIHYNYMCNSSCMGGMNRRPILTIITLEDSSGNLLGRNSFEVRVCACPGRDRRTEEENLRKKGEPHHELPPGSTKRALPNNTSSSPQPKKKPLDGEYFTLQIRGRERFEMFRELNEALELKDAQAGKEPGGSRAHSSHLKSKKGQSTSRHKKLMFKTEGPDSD
Chain of Bile acid receptor (Homo sapiens) (Q96RI1 whole entry, looked up, the tested form may be a part): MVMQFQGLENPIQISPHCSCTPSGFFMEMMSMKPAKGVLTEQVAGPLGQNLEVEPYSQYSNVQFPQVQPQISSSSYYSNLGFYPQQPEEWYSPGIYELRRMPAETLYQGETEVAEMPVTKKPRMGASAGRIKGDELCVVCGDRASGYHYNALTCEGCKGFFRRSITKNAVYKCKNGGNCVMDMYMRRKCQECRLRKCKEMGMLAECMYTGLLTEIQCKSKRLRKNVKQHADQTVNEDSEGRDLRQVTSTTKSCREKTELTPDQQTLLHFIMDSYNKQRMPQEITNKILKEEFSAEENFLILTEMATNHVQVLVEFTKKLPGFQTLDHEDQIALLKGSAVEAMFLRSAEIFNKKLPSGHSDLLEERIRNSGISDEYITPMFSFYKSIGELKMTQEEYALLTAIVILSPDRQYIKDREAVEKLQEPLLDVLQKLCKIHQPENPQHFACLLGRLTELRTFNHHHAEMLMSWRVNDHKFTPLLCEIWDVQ

Regarding `CSc1nnc(C(C)(C)C)c(=O)n1N`, the compound was classed as inactive in test [1], in test [2], in [3], in test [4], in test [5] and in test [6]. The compound was called inactive in test [7], in test [8], in test [9], in test [10], in [11] and in [12].
One may read the AC50 as the concentration at which the activity in the assay is half-maximal. For the compound `Cc1cc(C2CC2)nc(Nc2ccccc2)n1`, the result in test [13], in test [14], in test [1], in [2], in test [3] and in [15] was inactive. Also, the compound was classed as inactive in test [4], in [7], in test [11] and in test [12]. In addition, the AC50 in [5] was 79.1 µM (active); in test [6], 29.3 µM (active); in [9] it was 13 µM (active); in test [10], 15.7 µM (active).
On to `CCOP(=O)(SC(C)CC)N1CCSC1=O` (stereo not drawn), for which the result in [1], in test [2], in [15], in [5], in test [16] and in test [6] was inactive. Moreover, the compound was called inactive in test [7], in test [9], in test [10], in [11] and in test [12].
With `CN(C)C(=O)Nc1cccc(C(F)(F)F)c1`, the compound was called inactive in [1], in [15], in [5], in test [6], in test [7] and in test [8]. Further, the outcome in test [9], in test [10], in [11] and in test [12] was inactive.
`COP(=O)(OC)SCn1c(=O)oc2cc(Cl)cnc21`: the result in test [17], in test [1], in [5], in [6], in test [7] and in test [8] was inactive. The call in test [10], in test [18], in test [11] and in test [12] was inactive. For the same compound, the AC50 in [9] is 8.25 µM (active).

Source of the values: PubChem BioAssay (EPA / NIEHS).
